# In the library only some 1.1% were active in any assay of this set; here they are far more common.
# HTR5A ag ctr: counter-screen for OPRM1-OPRD1 agonists: human HTR5A agonism; HTR5A agonist assay, luminescence, cell-based; activation, % at 9.3 µM; hit rate 0.61% among 340,000; in the data active = activation mostly above about 9.5%, no sharp cut-off; inactive = mostly below about 7.6%
# MOR-DOR ag: OPRM1-OPRD1 heterodimerization agonism | cells, luminescence | activation, % at 9.3 µM | P35372+P41143 | hit rate 0.3% among 340,000
# Target sequence (P35372 whole entry, looked up): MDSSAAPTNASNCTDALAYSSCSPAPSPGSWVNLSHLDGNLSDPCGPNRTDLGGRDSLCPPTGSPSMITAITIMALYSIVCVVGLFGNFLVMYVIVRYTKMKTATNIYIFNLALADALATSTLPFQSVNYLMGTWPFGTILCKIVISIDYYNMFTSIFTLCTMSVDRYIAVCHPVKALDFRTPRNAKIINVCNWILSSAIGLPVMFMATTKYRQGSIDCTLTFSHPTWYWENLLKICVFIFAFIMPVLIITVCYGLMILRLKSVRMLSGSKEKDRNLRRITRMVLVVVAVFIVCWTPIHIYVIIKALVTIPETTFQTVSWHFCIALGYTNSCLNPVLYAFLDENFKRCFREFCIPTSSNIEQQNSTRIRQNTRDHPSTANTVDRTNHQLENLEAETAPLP
# Target sequence (P41143 whole entry, looked up): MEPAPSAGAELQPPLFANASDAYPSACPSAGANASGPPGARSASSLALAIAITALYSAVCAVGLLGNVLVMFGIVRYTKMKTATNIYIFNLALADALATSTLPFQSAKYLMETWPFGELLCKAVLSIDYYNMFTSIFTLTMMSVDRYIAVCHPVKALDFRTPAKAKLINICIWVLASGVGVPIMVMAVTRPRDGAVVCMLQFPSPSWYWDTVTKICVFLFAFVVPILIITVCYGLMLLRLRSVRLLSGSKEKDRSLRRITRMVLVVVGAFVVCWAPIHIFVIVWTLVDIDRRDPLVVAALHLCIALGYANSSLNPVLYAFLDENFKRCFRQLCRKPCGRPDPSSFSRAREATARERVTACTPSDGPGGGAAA
# HTR5A inv ag: counter-screen for OPRM1-OPRD1 inverse agonists: human HTR5A inverse agonism; P47898; HTR5A cell line, luminescence; AID 504634; hit rate 0.083% among 340,000; inhibition, % at 9.3 µM; in the data active = inhibition mostly above about 23%, no sharp cut-off; inactive = mostly below about 18%
# OPRM1-OPRD1 inv: inverse agonists of human mu-delta opioid receptor heterodimerization | inhibition, % at 9.3 µM | hit rate 0.21% among 340,000 | P35372+P41143 | cell-based MOR-DOR heterodimer luminescence, inverse agonism; in the data active = inhibition above about 22%, passing the limit was not always enough
# OPRM1-D1 ag cf: OPRM1-OPRD1 heterodimer agonism, confirmation; activation, % at 9.3 µM; AID 504904; hit rate 45% among 830; cells, MOR-DOR heterodimerization, luminescence complementation; shares compounds with MOR-DOR ag
# HTR5A ag ctr2: HTR5A agonism, opioid heterodimer counter-screen; shares compounds with MOR-DOR ag; HTR5A agonist counterscreen, cell luminescence; activation, % at 9.3 µM; hit rate 8% among 830; AID 504905; in the data active = activation above about 17%
# A number is an active result; i = inactive; nt = not tested or not shown. Rule as the data show it, unless noted: active = activation above about 18%; inactive = the rest.
SMILES,HTR5A ag ctr,MOR-DOR ag,HTR5A inv ag,OPRM1-OPRD1 inv,OPRM1-D1 ag cf,HTR5A ag ctr2
CC(C)=CCN1CCN(CCC2=C(C)CCCC2(C)C)CC1CCO (configuration not stated),i,23.6,i,i,i,i
CCC(=O)Nc1ccc(OCC2CCCO2)cc1 (configuration not stated),i,i,i,i,nt,nt
CN1CCN(C2=C(NS(=O)(=O)c3cccs3)C(=O)c3ccccc3C2=O)CC1,i,i,i,i,nt,nt
CCOC(=O)c1c(C)[nH]c(C(=O)OC/C(O)=C(\C#N)c2nc3ccccc3[nH]2)c1C,9.9,32,i,i,41,i
O=C(c1ccco1)N1CCN(C(c2ccccc2F)c2nnnn2Cc2cccs2)CC1 (configuration not stated),i,i,i,i,nt,nt
Cc1ccc(NC(=O)c2cc(S(=O)(=O)N3CCCCC3)c[nH]2)cc1F,i,i,i,i,nt,nt
Cc1nn(-c2ccc(F)cc2)c2sc(C(=O)N3CCCCCC3)cc12,i,i,i,i,nt,nt
CCOc1ccc(NC(=S)N2CCN(S(=O)(=O)c3ccccc3)CC2)cc1,i,31,i,i,i,i
Cc1ccc(NC(=O)c2cc(S(=O)(=O)N3CCCCC3)c[nH]2)cc1C,i,30,i,i,i,i
CCN(c1ccccc1)S(=O)(=O)c1cc(C(=O)NCC(c2ccc(OC)cc2)N(C)C)ccc1C (configuration not stated),i,20.5,i,i,i,i
O=C(NCCc1ccccn1)c1ccc(OC2CCN(CCc3ccccc3)CC2)cc1,i,i,i,i,nt,nt
COC(=O)c1cccc(C23CC4(C2)[C@H](CN(Cc2cccnc2)[C@@H]4c2ccccc2)C3c2ccc(Cl)nc2)c1 (some centres not stated),i,23,i,i,29,i
CC1CCN(c2ccc(/C=C(\C#N)c3nn(-c4ccccc4)c(N)c3C#N)cc2[N+](=O)[O-])CC1,i,i,i,i,nt,nt
CCCCN(CCCC)S(=O)(=O)c1ccc2[nH]c(=O)[nH]c2c1,i,i,i,i,nt,nt
COc1ccc2[nH]c3c(N4CCc5ccccc5C4)ncnc3c2c1,i,20,i,i,i,i
CC(C)Oc1ccc(C(=O)NC2=NCCS2)cc1,i,i,i,i,nt,nt
C/C=C(\C)CN1CCC(n2nccc2NC(=O)CCOc2ccccc2)CC1,i,i,i,i,nt,nt
O=C(Nc1cc(Sc2ccccn2)cc([N+](=O)[O-])c1)c1ccc([N+](=O)[O-])cc1,14,32,i,i,i,35
Cc1ccccc1N(CC(=O)N/N=C/c1ccc(F)cc1)C(=O)c1ccccc1,i,30,i,i,46,i
O=C(COC(=O)CC1CCCC1)Nc1cccc(F)c1,i,323,i,i,i,i
O=C(NCCc1cccc(Cl)c1)c1ccc(OC2CCN(Cc3ccccn3)CC2)cc1,i,64.7,i,i,i,i
Cc1cccc(C)c1C(OCCN(C)C)C1CCCCC1 (configuration not stated),i,i,i,i,nt,nt
O=C(C[n+]1cnn(CC(=O)c2ccc(Cl)cc2Cl)c1)c1ccc([N+](=O)[O-])cc1,i,54.4,i,i,i,i
CC(C)N(C(=O)COC(=O)c1ccc(Cl)s1)c1ccccc1,i,i,i,i,nt,nt
COc1cc(OC)cc(C(=O)N2CCN(C(=O)Cc3ccccc3)CC2)c1,i,i,i,i,nt,nt
SMILES,HTR5A ag ctr,MOR-DOR ag,HTR5A inv ag,OPRM1-OPRD1 inv,OPRM1-D1 ag cf,HTR5A ag ctr2
CN1C2C=C(N(CCc3c[nH]c4ccccc34)C(=O)c3ccc(Cl)cc3)CC1CC2 (configuration not stated),i,100,i,i,138,i
O=C(N/N=C/c1ccco1)c1ccc(Br)o1,i,i,i,i,nt,nt
COc1ccc2nc3cc(Cl)ccc3c(Nc3cc(C(C)C)c(O)cc3C)c2c1,i,19.9,i,i,i,i
Cc1ccc(CSCC(=O)N/N=C/c2sccc2C)cc1,i,89,i,i,180,i
CCC[C@H](CN[C@@H](CNC)[C@H](C)CC)NCCc1cc(C(F)(F)F)cc(C(F)(F)F)c1,i,i,i,i,nt,nt
COc1cc(CNC(C)c2ccccc2)cc(Cl)c1OCC(=O)Nc1ccccc1 (configuration not stated),i,21.3,i,i,i,i
Cc1ccc(Cl)cc1NC(=O)c1cnn2c1NC(c1ccco1)CC2C(F)(F)F (configuration not stated),i,i,i,i,nt,nt
O=c1c2[nH]c3ccccc3c2ncn1Cc1ccccn1,i,i,i,i,nt,nt
Cc1ccc(-n2c(=O)c3sccc3n(CC(=O)NCC3CCCO3)c2=O)cc1F (configuration not stated),i,i,i,i,nt,nt
Cc1ccc(C)c(CN2C(=O)c3ccccc3S(=O)c3ccc(C(=O)N4CCN(c5ccccn5)CC4)cc32)c1 (configuration not stated),i,27,i,i,i,i
O=C(c1sc2ccccc2c1Cl)N(Cc1cccs1)C1CCS(=O)(=O)C1 (configuration not stated),i,161.8,i,i,i,i
OCC1(CCc2ccccc2)CCN(Cc2ccccc2Cl)CC1,i,54.8,i,i,85.7,i
CCCn1c(=O)c(C(=O)NCc2ccccc2OC)c(O)c2ccccc21,i,i,i,i,nt,nt
CC(C)c1ccccc1NC(=O)c1cccc(NC(=O)c2ccccc2)c1,i,48.5,i,i,i,i
Cc1cc(C)n(C(=O)/C(C#N)=N\Nc2ccccc2[N+](=O)[O-])n1,i,i,i,i,nt,nt
CC1=C(C(=O)Nc2ccccc2)C(c2ccc(C)cc2)N=C(Nc2nc3ccccc3o2)N1 (configuration not stated),i,40.5,i,i,34.1,i
CCOC(=O)C1CCCN(C(=O)c2ccc(Cl)c(S(=O)(=O)N3CCc4ccccc43)c2)C1 (configuration not stated),i,i,i,i,nt,nt
COc1cccc(N=c2oc3ccc(OC)cc3cc2-c2nc3ccccc3[nH]2)c1,i,19,i,i,26,i
CCCc1nc2ccc(NC(=O)c3cccs3)cc2c(=O)n1Cc1ccccc1Cl,i,i,i,i,nt,nt
Cc1cccc(NC(=S)NC(=O)CCc2ccccc2)c1,i,18.1,i,i,351.9,i
CC(C)CN1CCC(=O)N([C@H](CSc2ccc(Br)cc2)Cc2ccccc2)CC1,i,i,i,i,nt,nt
COc1ccc(-c2sc3ccc(N4CCOCC4)cc3c2C#CCO)cc1,i,i,i,i,nt,nt
CC1(c2ccccc2)CC(C)(C)N2C(=O)C3(C(C#N)=C(N)Oc4cc(O)ccc43)c3cccc1c32 (configuration not stated),i,20,i,i,47,i
Cc1cccc(OCC(=O)NCC(=O)N/N=C/c2ccc(O)cc2O)c1,i,i,i,i,nt,nt
COC(Cc1nnc(SC)n1-c1ccc(Cl)cc1)OC,i,i,i,i,nt,nt
Cc1c2ccccc2c(C)c2c1ccc1ccccc12,i,18.6,i,i,i,i
CC1(C)Cc2cccc(OCC(=O)Nc3ccccc3F)c2O1,i,i,i,i,nt,nt
CC1=CC(=O)C(C(C)C)=C/C1=N/OS(=O)(=O)c1ccccc1,30.4,205.5,i,i,82.6,28.6
COc1cc(CNC(C)c2ccccc2)cc(Br)c1OCc1ccc(F)cc1 (configuration not stated),i,20.9,i,i,i,i

# Bioassay records as filed in PubChem.
